Measurements taken from PubChem BioAssay (NCATS).
Inconclusive results are not listed. Activity calls are given as the source filed them. Calls follow the shape of the dose curve; as a rule, active = well fitted curve in the direction sought with a large enough effect; inconclusive = small, poorly fitted or top-dose-only effect, or another doubt; inactive = no such curve, though single readings can be large; an effect the other way counts as inactive or inconclusive.

Tests used:
[1] = Cell Viability - LYMP1-002 - Assay at 16 hr (AID 948)
Summary of the method: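 ATP luminescence (CellTiter-Glo) was measured after 16 hr compound exposure at 37 C of 2500 lymphoblastoid LYMP1-002 cells per well. Concentration-response curves were fitted with the Hill equation to give AC50.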

[2] = MultiTox-Fluor Cytotoxicity Assay - LYMP1-002 - Live Cells (AID 955);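 also: cells exposed to compound for 16 hours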
Summary of the method: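 Human lymphoblastoid LYMP1-002 cells, 2500/well, treated 16 h at 37 C in complete medium. Live-cell protease activity via GF-AFC fluorescence (Ex/Em 405/510) after 60 min reagent incubation; AC50 from Hill fits.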

[3] = MultiTox-Fluor Cytotoxicity Assay - LYMP1-003 - Dead Cells (AID 961);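 also: cells exposed to compound for 16 h at 37 °C; nearly all actives have a fitted effect of over 70% in size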
Summary of the method: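 LYMP1-003 lymphoblastoid, 2500 cells/well, 5 hr settle then 16 hr cpd at 37 C; MultiTox-Fluor reagent 60 min RT; Ex/Em 485/520 dead-cell signal; norm. DMSO = 0%, 15 uM tetraoctylammonium bromide = 100%; Hill AC50.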

[4] = MultiTox-Fluor Cytotoxicity Assay - LYMP1-003 - Live Cells (AID 962);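 also: cells exposed to compound for 16 hours at 37 °C; cytotoxic hits lower the live-cell protease signal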
Summary of the method: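 LYMP1-003 lymphoblastoid cells, 2500/well in complete medium, treated 16 h at 37 C; live-cell protease cleavage of GF-AFC read by fluorescence (Ex/Em 405/510) after 60 min reagent; AC50 from Hill fits of concentration-response.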

[5] = Cell Viability - LYMP1-003 - Assay at 24 hr (AID 963)
Summary of the method: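 Human lymphoblastoid LYMP1-003 cells, 2500/well, treated 24 h at 37 C in complete medium. Viability read as intracellular ATP by CellTiter-Glo luminescence after 30 min at room temperature; AC50 from Hill-equation fits of qHTS concentration-response.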

[6] = Cell Viability - LYMP1-003 - Assay at 40 hr (AID 964); also: series mostly up to about 92 µM; nearly all actives have a fitted effect of over 60% in size
Summary of the method: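 LYMP1-003 human lymphoblastoid cells, 2500/well, preincubated 5 h at 37 C, then treated with compound for 40 h at 37 C. Intracellular ATP read by CellTiter-Glo luminescence after 30 min at room temperature; AC50 from Hill-equation fits.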

[7] = Cell Viability - LYMP2-003 (AID 965);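 also: cells exposed to compounds for 24 h before reading; nearly all actives have a fitted effect of over 50% in size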
Summary of the method: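 CellTiter-Glo luminescence quantified ATP loss after 24 h compound treatment of LYMP2-003 lymphoblastoid cells at 37 C. Titration series were fitted with the standard Hill equation to give AC50.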

[8] = Cell Viability - LYMP2-005 (AID 967); also: series mostly up to about 92 µM
Summary of the method: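 LYMP2-005 human lymphoblastoid cells (2500/well) were treated with compounds for 24 h at 37 C. Intracellular ATP was then measured by CellTiter-Glo luminescence after 30 min at room temperature. AC50 values came from Hill-equation fits of qHTS concentration-response data.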

[9] = Cell Viability - LYMP2-009 (AID 968); also: series mostly up to about 92 µM; nearly all actives have a fitted effect of over 55% in size
[10] = Cell Viability - LYMP2-011 (AID 969); also: nearly all actives have a fitted effect of over 60% in size
Summary of the method: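 2500 cells/well in complete medium, compound-treated 24 h at 37 C. Viability read as intracellular ATP by CellTiter-Glo luminescence after 30 min at room temperature. AC50 from Hill fits of qHTS concentration-response data.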

[11] = Cell Viability - LYMP2-013 (AID 970); also: series mostly up to about 92 µM; nearly all actives have a fitted effect of over 55% in size
Summary of the method: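 Human lymphoblastoid LYMP2-013 cells, 2500/well, treated 24 h at 37 C in complete medium; viability as intracellular ATP by CellTiter-Glo luminescence after 30 min. AC50 from Hill fits of qHTS concentration-response.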

[12] = Cell Viability - LYMP2-015 (AID 971); also: nearly all actives have a fitted effect of over 55% in size
Summary of the method: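 LYMP2-015 human lymphoblastoid cells (2500/well) in complete medium, compound-treated 24 h at 37 C; viability read as cellular ATP by CellTiter-Glo luminescence after 30 min at room temperature. AC50 from Hill-equation fits of qHTS concentration-response data.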

[13] = Cell Viability - LYMP2-017 (AID 972); also: series mostly up to about 92 µM; nearly all actives have a fitted effect of over 55% in size
Summary of the method: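 LYMP2-017 human lymphoblastoid cells (2500/well) settled 5 hr at 37 C, then exposed to compound 24 hr at 37 C in complete medium. Viability taken as intracellular ATP by CellTiter-Glo luminescence after 30 min at RT; AC50 from Hill fits.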

[14] = Cell Viability - LYMP2-019 (AID 973); also: nearly all actives have a fitted effect of over 55% in size
Summary of the method: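 Human lymphoblastoid LYMP2-019 cells (2500/well) preincubated 5 h at 37 C, then treated 24 h at 37 C in complete medium. Viability by CellTiter-Glo ATP luminescence after 30 min at room temperature; AC50 from Hill fits.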

[15] = Cell Viability - LYMP2-021 (AID 974)
Summary of the method: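 Human lymphoblastoid LYMP2-021 cells, 2500/well in complete medium, treated 24 hours at 37 C. Intracellular ATP by CellTiter-Glo luminescence (30 min, RT); AC50 from Hill fits of concentration-response.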

[16] = Cell Viability - LYMP2-023 (AID 975)
Summary of the method: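 LYMP2-023 human lymphoblastoid cells, 2500/well, preincubated 5 hr at 37 C, then compound-treated 24 hr at 37 C in complete medium. CellTiter-Glo luminescence (ATP) after 30 min at room temperature; AC50 from Hill-equation fits; tetraoctylammonium bromide positive control.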

[17] = Cell Viability - LYMP2-025 (AID 976); also: series mostly up to about 92 µM
Summary of the method: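 Human lymphoblastoid LYMP2-025 cells, 2500/well, exposed 24 h at 37 C in complete medium in 1536-well qHTS. Viability as cellular ATP by CellTiter-Glo luminescence; AC50 from Hill fits of concentration-response data.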

[18] = Cell Viability - LYMP2-006 (AID 978); also: series mostly up to about 92 µM; nearly all actives have a fitted effect of over 60% in size
Summary of the method: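 Potency values are Hill-fit AC50s for decreases in intracellular ATP (CellTiter-Glo luminescence). LYMP2-006 lymphoblastoid cells, 2500 per well, were exposed to compound in complete culture medium for 24 hr at 37 C.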

[19] = Cell Viability - LYMP2-007 (AID 979);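 also: cells exposed to compound for 24 h before reading; nearly all actives have a fitted effect of over 60% in size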
Summary of the method: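 Human lymphoblastoid LYMP2-007 cells (2500/well) preincubated 5 h at 37 C, then treated 24 h at 37 C in complete medium. Viability by CellTiter-Glo ATP luminescence after 30 min at room temperature; AC50 from Hill fits.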

[20] = Cell Viability - LYMP2-010 (AID 981); also: nearly all actives have a fitted effect of over 55% in size
Summary of the method: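 Human lymphoblastoid LYMP2-010 cells (2500/well) treated 24 h at 37 C in complete medium; viability read as intracellular ATP by CellTiter-Glo luminescence. AC50 from Hill fits of concentration-response data; tetraoctylammonium bromide positive control.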

[21] = Cell Viability - LYMP2-012 (AID 982)
[22] = Cell Viability - LYMP2-014 (AID 983); also: series mostly up to about 92 µM; nearly all actives have a fitted effect of over 50% in size
Summary of the method: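 LYMP2-014 human lymphoblastoid cells, 2500/well, treated 24 h at 37 C in complete medium; viability by CellTiter-Glo ATP luminescence after 30 min at room temperature. AC50 from Hill fits of qHTS concentration-response; tetraoctylammonium bromide positive control.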

Measured: Potency

Oc1c(Cl)c(Cl)c(Cl)c(Cl)c1Cl
inactive: all assays above
